# Data taken from PubChem BioAssay (NCI).
# The panel holds about 83,000 compounds, 20% with a hit somewhere; the sample as a whole holds those more often.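 Results are percent growth after 48 hours of single-concentration exposure. 100 means growth as in untreated cells, lower positive values show inhibition; negative values down to -100 show cell death.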 A number with no mark means an inactive call. The source made the active and inactive calls. How the source made its calls: active means growth percent below 10; inactive means the rest.
# How the values were obtained:
# Test in all cases: NCI-60 one-dose screen, 48 h (100 = growth as untreated, 0 = no growth, -100 = all killed)
# Details in all cases: 10 µM unless noted
# [1] = tested on: HCT-15 colon
# [2] = tested on: HT29 colon
# [3] = tested on: SNB-75 CNS
# [4] = tested on: SNB-19 CNS
# [5] = tested on: U251 CNS
# [6] = tested on: PC-3 prostate
# [7] = tested on: SK-MEL-5 melanoma
# [8] = tested on: UACC-62 melanoma
# [9] = tested on: LOX IMVI melanoma
# [10] = tested on: SK-MEL-28 melanoma
Structure (SMILES),growth [1],growth [2],growth [3],growth [4],growth [5],growth [6],growth [7],growth [8],growth [9],growth [10]
COc1ccc(/C=N/Nc2nc(Nc3ccccc3)nc(Nc3ccc(S(N)(=O)=O)cc3)n2)cc1,68.2%,55.3%,81.9%,86.3%,66.8%,75.8%,74.6%,87%,52.5%,78.5%
C#CCOc1ccc(C(Nc2ccc(Cl)cc2)c2nnnn2C2CCCCC2)cc1 (stereo not given),80%,92%,87.4%,89.5%,86.9%,75.2%,92.3%,72.4%,81.4%,102%
CC(C)=CCc1c2c(c(O)c3c1O[C@]14C(=C[C@@H]5C[C@H]1C(C)(C)O[C@@]4(C/C=C(/C)C(=O)O)C5=O)C3=O)CC(O)C(C)(C)O2 (stereo not given in full),-41.6% (active),-8.66% (active),-25.7% (active),22.6%,-72.4% (active),7.46% (active),-96.6% (active),-26.1% (active),-95.4% (active),-13.7% (active)
Clc1ccc(-c2csc(Nc3cccc(Nc4csc(-c5ccc(Cl)cc5)n4)c3)n2)cc1,56.5%,88.1%,96.8%,85.5%,85.4%,74.1%,96.2%,76%,63.8%,92.7%
COCCOc1ccc(-c2csc(NC(=O)CN3CCN(CCO)CC3)n2)cc1NS(=O)(=O)c1cccc2c(N(C)C)cccc12,85%,-68.5% (active),88.6%,62.2%,49.1%,76.1%,86.5%,80.5%,11.8%,30.8%
COc1cc(/C=C/C(=O)c2ccc(NC(=O)COc3cccc4cccnc34)cc2)cc(OC)c1OC,50.3%,81.2%,82.4%,73.7%,83.8%,84.6%,73.2%,70.1%,42.5%,95.2%
Cc1ccccc1/C=C/c1nn2c(-c3ccoc3C)nnc2s1,97.9%,97.7%,111%,90.8%,97.6%,99.4%,98.4%,88%,101%,94.9%
COc1ccc(NS(=O)(=O)c2ccc(-c3cnc(C4CC4)o3)cc2)cc1Cl,29.3%,10.6%,-2.75% (active),43.8%,36%,25.2%,18.1%,34.1%,39.5%,66.9%
Cn1nc(Nc2ccccc2)c(C(=O)NN)c1N,97.8%,103%,81.6%,101%,102%,95.1%,99.3%,96.8%,97.2%,103%
CS(=O)(=O)c1nccc(-c2c(-c3ccc(F)c(OCCc4ccccc4)c3)nc3sccn23)n1,83.1%,91.3%,108%,81.7%,105%,41.7%,98%,83.9%,75.2%,57.3%
COC(=O)[C@@]1(C)CC[C@]2(C)CC[C@]3(C)C(=CC(=O)[C@@H]4[C@@]5(C)Cc6c(n(CC#CCN7CCN(C)CC7)c7ccccc67)C(C)(C)[C@@H]5CC[C@]43C)[C@@H]2C1,2.6% (active),14.4%,100%,54.3%,57.5%,62.1%,87.2%,97.7%,-91.6% (active),105%
CC(c1ccccc1)N1C(=O)/C(=C/c2csc(C#N)n2)SC1=S (stereo not given),76.1%,106%,85.4%,93.7%,94.1%,90.5%,96.9%,85.4%,39.8%,93.5%
O=C1[C@@H]2Cc3c([nH]c4ccccc34)[C@H](c3c(Cl)cccc3Cl)N2C(=O)CN1C1CCN(Cc2ccccc2)CC1,-25.7% (active),2.12% (active),62%,61.8%,38.9%,41.8%,45.2%,90.2%,-80% (active),14.6%
CC(=O)c1sc(Nc2cccc(Nc3nc(C)c(C)s3)c2)nc1C,44.9%,70%,62.9%,90.9%,65.7%,51.3%,55.8%,48.8%,48.1%,71.5%
CN1CCN(c2nc(-c3csc(-c4ccncc4)n3)cc3ccccc23)CC1,17%,26.5%,62.5%,77.6%,49.1%,59.8%,70.4%,26.6%,11.4%,28.8%
CC(C)C[C@H]1C(=O)O[C@H](C(C)C)C(=O)N(C)[C@@H](C(C)C)C(=O)O[C@H](C(C)C)C(=O)N(C)[C@@H](C(C)C)C(=O)O[C@H](C(C)C)C(=O)N1C,16.6%,8.39% (active),7.5% (active),22.4%,14.1%,14.5%,-32% (active),9.49% (active),9.57% (active),38.2%
O=C1c2cc(Br)ccc2-n2c1nc1cc(Br)ccc1c2=O,64.8%,74.3%,68.3%,84.6%,91.9%,60.9%,60.6%,85.7%,63.9%,88.9%
O=C1CC2(CCOCC2)Oc2ncccc21,-62.6% (active),49.8%,115%,51.4%,22.3%,88.7%,100%,61.1%,-78.7% (active),-22.3% (active)
COc1ccc(-c2ccnc3c(C#N)c(Nc4ccccc4)nn23)cc1OC,88.8%,90%,51.4%,95.1%,87.7%,89.2%,74.2%,85.3%,90.9%,90.7%
CCNC(=O)Oc1ccc(/C(=C(/C)c2ccccc2)c2ccc(OCCN3CCCC3)cc2)cc1,46.5%,9.61% (active),79.4%,79%,58.6%,64.2%,25.4%,83.4%,18.4%,56.2%
COC[C@@]1(C)CC[C@]2(C)CC[C@]3(C)C(=CC[C@@H]4[C@@]5(C)CCCNC(C)(C)[C@@H]5CC[C@]43C)C2C1 (stereo not given in full),16.1%,23.3%,104%,67.5%,35.3%,46.4%,87.7%,64.5%,12.6%,66.6%
N/C(=N\OC(=O)CSc1nc2ccccc2s1)c1ccc(Cl)cc1,101%,103%,88.7%,99.4%,96.8%,99.9%,100%,87.8%,99.7%,106%
C/C(=C(/c1ccc(O)cc1)c1ccc(OCCN2CCCCCC2)cc1)c1ccccc1,-20.7% (active),-8.88% (active),71.2%,64.3%,41.2%,44.1%,58.4%,56.9%,5.39% (active),21%
Fc1ccccc1/C=C(/C1=NCCN1)n1cnc2ccccc21,93%,112%,92.2%,97.6%,101%,95.7%,106%,94.9%,90.3%,95.3%
C/C(=C(/c1ccc(O)cc1)c1ccc(OCCN2CCCC2)cc1)c1ccc(Cl)cc1,-19.1% (active),-52.3% (active),62.5%,49.1%,20.3%,46.9%,54.3%,-17.7% (active),-19.2% (active),-70% (active)
